# From PubChem BioAssay (Tox21)
# Results filed as inconclusive are left out. A call without a number means that no potency is given here. Unmarked numbers belong to inactive results. The source made the active and inactive calls. Calls come from the whole dose curve.
# Experiment: qHTS assay for small molecule agonists of the p53 signaling pathway - cell viability (AID 651633); note: nearly all actives have a fitted effect of over 30% in size;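 for activity change, negative = cytotoxicity: p53RE-bla HCT reporter cells with a stable beta-lactamase p53 reporter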
# Conditions: p53RE-bla HCT-116 viability, ATP luminescence, 16 h; series mostly up to 83.3 µM
# Source text: National Center for Advancing Translational Sciences [NCATS]
# NIH Chemical Genomics Center [NCGC]
# U.S. Environmental Protection Agency [EPA]
# National Institutes of Environmental Health Sciences [NIEHS]
# National Toxicology Program [NTP]
# U.S. Food and Drug Administration [FDA]
# p53, a tumor suppressor protein, is activated following cellular insult, including DNA damage and other cellular stresses. The activation of p53 regulates cell fate by inducing DNA repair, cell cycle arrest, apoptosis, or cellular senescence. The activation of p53, therefore, is a good indicator of DNA damage and other cellular stresses. […] The activation of the reporter gene under culture conditions can be detected by fluorescence intensity. This cell line was used to screen the Tox21 compound library in a 1536-well plate format and to identify agonists that activate the p53 signaling pathway.
# Tox21 Assay Protocol Summary:
# The p53RE-bla cells were dispensed at 4,000 cells/5 ul/well in 1536-well black wall/clear bottom plates using a Multidrop dispenser. After the assay plates were incubated at a 37 C/5% CO2 incubator for 5 hours, 23 nL of compounds dissolved in DMSO, positive controls or DMSO only was transferred to the assay plate by a pin tool. The plates were incubated at 37 C for 16 hours. After 1 uL of LiveBLAzerTM B/G FRET substrate was added using a Flying Reagent Dispenser, the plates were incubated at room temperature for 2 hours, and fluorescence intensity was measured by an Envision plate reader.
# For cell viability readout that measures cytotoxicity, 4 ul/well of CellTiter-Glo reagent was added into the assay plates using a Flying Reagent Dispenser. After 30 min incubation at room temperature, the luminescence intensity in the plates was measured using a ViewLux plate reader.
# Potency is the fitted concentration of half-maximal effect.
SMILES,Potency,"activity change, negative = cytotoxicity"
C[N+](C)(C)CCOC(=O)CCC(=O)OCC[N+](C)(C)C,inactive,
O=C(O)c1ccc(S(=O)(=O)O)cc1C(=O)O,inactive,
COc1cc2c(cc1OC)C(C(C(=O)N(CCc1ccc(OC)c(OC)c1OC)CCc1ccc(OC)c(OC)c1OC)c1ccccc1)=NCC2 (stereo not given),inactive,
O=P(O)(OCc1ccccc1)OCc1ccccc1,inactive,
CC[N+](C)(CC)CCOC(=O)C(O)(c1ccccc1)C1CCCCC1 (stereo not given),inactive,
OC[C@H]1O[C@@H](OCCc2ccc(O)cc2)[C@H](O)[C@@H](O)[C@@H]1O,inactive,
O=C1OC(CN2CCOCC2)CN1/N=C/c1ccc([N+](=O)[O-])o1 (stereo not given),inactive,
NCCCN1CCOCC1,inactive,
Nc1c(CC(=O)O)cccc1C(=O)c1ccc(Br)cc1,inactive,
CCOc1ccc(N=Nc2ccc(/C=C/c3ccc(N=Nc4ccc(OCC)cc4)cc3S(=O)(=O)O)c(S(=O)(=O)O)c2)cc1,inactive,
CCCCCCCCCCCCCCCCOS(=O)(=O)O,inactive,
CN1CCC(N(Cc2cccs2)c2ccccc2)CC1,inactive,
COc1ccc(C(=O)Nc2nc3ccccc3c(NCc3ccccc3)c2C#N)cc1,inactive,
Clc1ccc(Cn2c(CN3CCCC3)nc3ccccc32)cc1,inactive,
O=C(c1ccc(F)cc1)C1CCN(CCn2c(=S)[nH]c3ccccc3c2=O)CC1,inactive,
COC(=O)C1=C(C)NC(COC(N)=O)=C(C(=O)OC(C)C)C1c1cccc(Cl)c1Cl (stereo not given),inactive,
O=CC1CC=CCC1 (stereo not given),inactive,
OC(C#CCN1CCCC1)(c1ccccc1)c1ccccc1,inactive,
CN(C)CCN(Cc1ccc(Cl)cc1)c1ccccn1,inactive,
CCCCC/C=C\C/C=C\CCCCCCCC(=O)NC(C)c1ccccc1 (stereo not given),inactive,

SMILES,Potency,"activity change, negative = cytotoxicity"
O=C(O)c1ccc(-n2nc(-c3ccccc3O)nc2-c2ccccc2O)cc1,13.3 µM (active),
CCC(=O)O[C@]1(C(=O)CCl)[C@@H](C)C[C@H]2[C@@H]3CCC4=CC(=O)C=C[C@]4(C)[C@@]3(F)[C@@H](O)C[C@@]21C,inactive,
Cc1cccc(C)c1NC(=O)CN(CC(=O)O)CC(=O)O,inactive,
Cc1ncc(CO)c(C=O)c1O,inactive,
CCN(CC)c1ccc2c(-c3ccccc3C(=O)O)c3ccc(=[N+](CC)CC)cc-3oc2c1,inactive,
COC(C)(C)CCO,inactive,
Brc1c2ccccc2c(Br)c2ccccc12,,12.3% [at 8.08 µM]
CC1=CCCC(C)(C)C12CCC(C)O2 (stereo not given),inactive,
COc1ccc(-c2nc3ccc(C4=NNC(=O)CC4C)cc3[nH]2)cc1 (stereo not given),inactive,
C=C1[C@H]2CC[C@@H]3[C@H]2C(C)(C)CCC[C@]13C,inactive,
CC(C)(CO)[N+](=O)[O-],inactive,
OCCN1CCN(CCCN2c3ccccc3C=Cc3ccccc32)CC1,inactive,
CC(C)OC(=O)C(C)N(C(=O)c1ccccc1)c1ccc(F)c(Cl)c1 (stereo not given),inactive,
C#C[C@]1(O)CC[C@H]2[C@@H]3CCc4cc(OC5CCCC5)ccc4[C@H]3CC[C@@]21C,inactive,
CCOC(=O)c1cccnc1,inactive,
CCN(CC)CCNC(=O)c1cc(Br)c(N)cc1OC,inactive,
CO[C@@H]1[C@H](OC(=O)/C=C/C=C/C=C/C=C/C(=O)O)CC[C@]2(CO2)[C@H]1[C@@]1(C)O[C@@H]1CC=C(C)C,inactive,
CCC(C)O (stereo not given),inactive,
CCOC(=O)NCCOc1ccc(Oc2ccccc2)cc1,inactive,
CCCCCCCCO[C@@H]1O[C@H](CO)[C@@H](O)[C@H](O)[C@H]1O,inactive,
